Compounds with a hit are over-represented: about 7.4% of the library has one in this group of screens.
FLuc modulator – qHTS profiling assay for firefly luciferase inhibitor/activator using purifed enzyme and Km concentrations of substrates (counterscreen for miR-21 project). Luciferin 4-monooxygenase (Photinus pyralis), P08659. purified FLuc, Km substrates, luminescence inhibition. Potency, µM (highest dose often 57.5 µM), without a hit: at the top dose activity change, negative = inhibition, usual class: inhibitors. hit rate 6.9% among 360,000. AID 588342, 2011;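 further: plate controls were vehicle for no effect and reference inhibitor for full effect; nearly all actives have a fitted effect of over 55% in size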
Target sequence (P08659 whole entry, looked up): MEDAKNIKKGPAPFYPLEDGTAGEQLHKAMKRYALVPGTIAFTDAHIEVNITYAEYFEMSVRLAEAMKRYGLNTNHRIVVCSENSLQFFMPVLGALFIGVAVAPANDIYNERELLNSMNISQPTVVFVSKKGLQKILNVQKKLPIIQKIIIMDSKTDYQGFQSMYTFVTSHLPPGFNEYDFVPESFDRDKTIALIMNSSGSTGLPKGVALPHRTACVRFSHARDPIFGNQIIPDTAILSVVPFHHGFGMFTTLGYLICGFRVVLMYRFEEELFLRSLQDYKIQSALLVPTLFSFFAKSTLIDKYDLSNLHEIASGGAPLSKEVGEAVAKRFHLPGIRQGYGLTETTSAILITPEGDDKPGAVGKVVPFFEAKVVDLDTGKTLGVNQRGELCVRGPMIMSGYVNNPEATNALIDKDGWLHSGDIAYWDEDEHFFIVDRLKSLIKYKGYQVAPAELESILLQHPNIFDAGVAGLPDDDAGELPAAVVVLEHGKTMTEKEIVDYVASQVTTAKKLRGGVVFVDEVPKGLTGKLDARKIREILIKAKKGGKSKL
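Purified P. pyralis luciferase, 10 nM final, with Km-level 10 uM D-luciferin and 10 uM ATP in 50 mM Tris acetate pH 7.5, 10 mM Mg acetate, 0.01% Tween-20, 0.05% BSA; 6-point qHTS titration about 60 µM downward; luminescence read.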
Rab9 prom act – qHTS Assay for Rab9 Promoter Activators; hit rate 2.8% among 320,000; Potency, µM (series often up to 9.22 µM), without a hit: at the highest dose activation, negative = inhibition, actives largely listed as activators; AID 485297, 2010; Huh7 Rab9 promoter-luciferase reporter, luminescence, 24 h; further: % of control where 0% means no effect; nearly all actives have a fitted effect of over 60% in size
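Luminescence from Amplite-detected luciferase (10 minutes, ambient) reports Rab9 promoter activation. Before that, stable Rab9-luciferase Huh7 cells (1500/well, reduced-serum OP-MEM I plus 10% FBS) were exposed to compound for 24 hours at 37C.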
ELG1 genotox – qHTS screen for small molecules that induce genotoxicity in human embryonic kidney (HEK293T) cells expressing luciferase-tagged ELG1 | Potency, µM (series often up to 46 µM), for inactives: at the highest dose activity change, positive = activation, hits mostly activators | HEK293T ELG1-luciferase reporter, luminescence, 16 h | hit rate 1.3% among 330,000; further: % of control where 0% means no effect; nearly all actives have a fitted effect of over 60% in size
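After overnight (16 hr) compound treatment at 37 °C, ELG1-luciferase HEK293T cells were lysed with ONE-Glo; luminescence quantified 30 min later at room temperature.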
NPC1 prom act – qHTS Assay for NPC1 Promoter Activators; hit rate 2.4% among 320,000; Potency, µM (series often up to 9.22 µM), for inactives: at the top dose activation, usual class: activators; AID 485313, 2010; Huh7 NPC1 promoter luciferase reporter, 24 h; further: % of control where 0% means no effect; nearly all actives have a fitted effect of over 60% in size
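Luciferase expression driven by the NPC1 promoter was measured in stably transfected Huh7 cells after a 24 h compound incubation, using a luciferase reagent and a luminescence read.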
SMN2 splice up – qHTS Assay for Enhancers of SMN2 Splice Variant Expression. HEK293 SMN2-luciferase splicing reporter, luminescence, 30-36 h. Potency, µM (top dose mostly 46.1 µM), for the others: at the highest dose activity change, positive = activation, actives largely listed as activators. hit rate 2.8% among 210,000. AID 1458, 2008; further: % of control where 0% means no effect; nearly all actives have a fitted effect of over 55% in size
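qHTS luciferase splicing reporter: luminescence rises when SMN2 exon 7 is included in transfected HEK293 cells. Compound exposure lasted 30-36 h at 37C, with 4.5 mM final sodium butyrate as control, followed by a ONE-Glo read.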
Numbers without * were called inactive; ? = inconclusive; . = no result shown; [ ] = dose if it differs, or a comment. The call rests on the fitted dose curve; in most records, active means well fitted curve in the direction sought with a large enough effect; inconclusive means small, poorly fitted or top-dose-only effect, or another doubt; inactive means no such curve, though single readings can be large; an effect the other way counts as inactive or inconclusive. Potency means the concentration at half of the fitted maximal effect.

SMILES | FLuc modulator | Rab9 prom act | ELG1 genotox | NPC1 prom act | SMN2 splice up
O=C(c1ccco1)N1CCN(S(=O)(=O)c2cc(Cl)ccc2Cl)CC1 | 8% | 0% | ? | -4% | .
O=C(Nc1cc([N+](=O)[O-])ccc1O)c1ccc2c(c1)C(=O)N(Cc1ccco1)C2=O | ? | 4µM* | 3% | 4µM* | .
CSc1ccc(CNCC2CCCO2)cc1 (stereo not given) | -5% | 4% | 1% | 0% | .
Cc1ccc(C(=O)Nc2ccc3ncccc3c2)cc1 | 0.11µM* | 0.1µM* | ? | ? | .
O=c1oc(CCCO)cc2ccc(C#Cc3ccsc3)cc12 | ? | -9% | 12% | ? | .
CCC1CCCCN1S(=O)(=O)c1ccc(NC(=O)c2nc(S(C)(=O)=O)ncc2Cl)cc1 (stereo not given) | ? | -40% | -14% | -41% | .
C=CC(C)(O)CC1[C@@]2(C)CCCC(C)(C)C2CC[C@]1(C)O (stereo not given in full) | . | . | . | . | -13%
CCOc1ccc2[nH]c(C(=O)N/N=C/c3ccc(OC)cc3)cc2c1 | 11µM* | -18% | 6% | -8% | .
COc1ccc(S(=O)(=O)N2CCOCC2)cc1NC(=O)CNC(=O)c1cccs1 | -2% | -1% | 0% | -3% | .
Cc1cccc(N2CCN(C(=O)c3ccccc3OCc3c(C)noc3C)CC2)c1C | -2% | -5% | -5% | -1% | .
CC(C)(C)c1ccc(/C=C/C(=O)c2ccc(NC3=NCCCS3)cc2)cc1 | 15µM* | -3% | -11% | 1% | -107%
Cc1sc(NC(=O)c2ccc(Cl)s2)c(C(N)=O)c1C | 2.4µM* | ? | 1.6µM* | ? | 10µM*
NNC(=O)c1cc2cc3ccccc3nc2s1 | 21µM* | 26% | -1% | 8% | 1%
CCOC(=O)c1ccc(-c2ccc(/C=C(\C#N)c3nc4ccc(C)cc4[nH]3)o2)cc1 | -12% | . | . | . | -4%
COc1ccc(-c2cn3nc(N4CCCC(C(=O)Nc5ccc(Cl)cc5C)C4)sc3n2)cc1 (stereo not given) | -4% | . | . | . | .
O=C1/C(=C/c2cccs2)CCC/C1=C\c1cccs1 | 1.9µM* | 3.5µM* | ? | 1.3µM* | .
COc1ccccc1-c1cc(-c2ccc(C)cc2)nc(SCc2nnc(-c3ccccc3)o2)c1C#N | -1% | -10% | -1% | -1% | -20%
CCCCOC(=O)Nc1ccc2c(C)cc(=O)oc2c1 | 6µM* | 1.4µM* | 18µM* | 1.8µM* | 11µM*
CCCc1cc2c(=O)c(-c3ccccn3)coc2cc1OC | 4.8µM* | 1.6µM* | ? | 2µM* | ?
CCc1ccc(-c2nc3cc(NC(=O)c4ccc(C)c(C)c4)ccc3o2)cc1 | -1% | . | . | . | -22%
NC[C@H](O)c1ccc(O)c(O)c1 | 3% | 2%[46.1 µM] | 15% | 6%[46.1 µM] | 3%
Cc1ccc(NC(=O)/C(C#N)=C/c2ccc(C)o2)cc1 | 1.9µM* | . | . | . | 7.1µM*
Cc1ccc(C)c(CNC(=O)c2sc3ncnc(N(C)C4CCCCC4)c3c2C)c1 | -8% | . | . | . | .
COc1ccc(CNC(=O)Cc2ccc(NC(=O)C3=C(C)OCCS3)cc2)cc1 | 1.2µM* | ? | 16µM* | 24% | .
CCSc1nnc(NC(=O)c2ccc(C)o2)s1 | 17µM* | ? | 18µM* | ? | 16µM*
SMILES | FLuc modulator | Rab9 prom act | ELG1 genotox | NPC1 prom act | SMN2 splice up
O=C(Nc1ccc(NS(=O)(=O)c2ccccc2)cc1)c1ccccc1 | -2% | 0% | 6% | 0% | .
Cc1ccc(COn2c(-c3ccc(Cl)cc3)nc3ccc([N+](=O)[O-])cc32)cc1 | 17µM* | ? | 17% | ? | ?
Cc1ccc(NC(=O)CN(C)C(=O)c2ccccn2)cc1 | 0% | -1% | -1% | 0% | .
CCOC(=O)CCN1C(=O)c2ccccc2Sc2ncccc21 | -1% | 2% | 0% | -4% | .
O=C(c1ccncc1)N1CCC2(CCCN(c3ccccn3)C2)CC1 | . | . | . | . | -25%
COc1ccccc1CC(=O)Nc1ccc2c(C)cc(=O)oc2c1 | -4% | -5% | 0% | -3% | .
Cc1ccc(OCc2ccc(C(=O)O)o2)c([N+](=O)[O-])c1 | 27µM* | ? | 6% | ? | ?
Clc1ccc(SCc2nc3ccccc3[nH]2)cc1 | 9.5µM* | ? | -3% | ? | 11%
COC(=O)c1sc(-c2ccc(Cl)cc2)cc1NC(=O)/C=C/C(=O)O | 9.5µM* | -6% | 2% | 0% | .
Cc1cc(C(=O)CSc2nnc(-c3cccnc3)n2-c2ccccc2)c(C)n1CC1CCCO1 (stereo not given) | 19µM* | ? | 12% | 21% | -24%
CCCCNC(=O)Cn1ncc2c(C)n(Cc3cccc(Cl)c3)c(C)c2c1=O | 1% | . | . | . | 16%
Cc1ccc(NC(=S)N2CCN(Cc3ccccc3)CC2)cc1 | 12µM* | 14% | 34% | 0% | -58%
Clc1ccc(-c2cc(COc3ccccc3)on2)cc1 | 11µM* | ? | -16% | 15% | ?
CC(C)c1ccc(NC(=O)COc2ccccc2)cc1 | 17µM* | ? | ? | ? | .
COC(=O)c1cc(Nc2nc3ccccc3nc2NS(=O)(=O)c2ccc(C)cc2)ccc1Cl | 19µM* | . | . | . | -2%
COc1ccc(-c2nc(CS(=O)(=O)CC(=O)NCCCN3CCOCC3)c(C)o2)cc1 | -3% | -1% | 1% | -2% | .
COc1ccc(C(=O)NC(Cc2c[nH]c3ccccc23)C(=O)O)cc1 (stereo not given) | 19µM* | -2% | -2% | -11% | .
c1ccc(Nc2nc3ccccc3[nH]2)nc1 | 24µM* | 3.5µM* | ? | ? | ?
COc1ccc(NC(=O)/C=C/c2ccco2)cn1 | 21µM* | 4µM* | ? | 3.2µM* | 13µM*
O=C(c1ccc(Cl)cc1)N(Cc1ccco1)C1CCS(=O)(=O)C1 (stereo not given) | 1% | 8% | 4% | -1% | .
CCCCC(=O)Nc1nc2c(s1)COc1ccccc1-2 | ? | ? | 7% | ? | .
Cc1ccc(NCc2nnc3n2CCCCC3)cc1Cl | -1% | . | . | . | .
COc1ncccc1-c1nnn(-c2ccc(Cl)c(Cl)c2)n1 | 4.8µM* | 3.2µM* | ? | 2.8µM* | .
Cc1cc(=O)[nH]c2nnc(-c3ccc(Cl)cc3)n12 | 3.4µM* | ? | ? | 2.8µM* | .
CCOc1ccc(OCC(=O)Nc2nccs2)cc1 | 0.95µM* | ? | 0.92µM* | 0.5µM* | 5µM*
Cc1ccc2nc(-c3ccc(NC(=O)CN4C(=O)NC(C)(c5ccc(OC(F)F)cc5)C4=O)cc3)sc2c1 (stereo not given) | 5.4µM* | 1.4µM* | 21µM* | 2.5µM* | .
O=C(CNC(=O)OCc1ccccc1)Nc1ccc(F)cc1 | -3% | 1% | -2% | 1% | .
O=C(CSc1nnc(COc2ccccc2)o1)Nc1ccc(F)cc1 | -1% | 8% | 1% | 0% | .
CCOCCCNC(=O)c1cccc(OC2CCN(S(C)(=O)=O)CC2)c1 | 11µM* | 2.8µM* | ? | 3.5µM* | .
Cc1ccccc1C(=O)Nc1ccc(Cl)cn1 | 17µM* | 3.5µM* | 10µM* | 2.5µM* | 29%
